# N-glyco inh = blocks N-linked glycosylation in D54 reporter cells; AID 588692; reporter increase, % at 12.5 µM; D54 ERlucT glycosylation luciferase reporter, 24 h; percent of 100 nM tunicamycin response; 0.23% of 360,000 active;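 active means mean luciferase reporter signal, scaled so untreated is 0 and the glycosylation-blocking control 100, at or above a set limit in every replicate; inconclusive means mean reaches the limit but not every replicate does; inactive means mean below the limit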;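 further: luciferase carries N-glycosylation sites so blocking glycosylation raises the light; 0% = median of neutral control wells and 100% = median of 100 nM tunicamycin wells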
# Vif imaging = inhibitors of HIV Vif; HEK293T cells, Vif self-association by quenched fluorescence, imaging, 24 h; inhibition, % at 7.49 µM; 0.35% of 340,000 active; in the data active means inhibition above about 50%, passing the limit was not always enough; inconclusive means no clear call, values can overlap the other calls; inactive means below about 31%
# PvdQ acylase = P. aeruginosa PvdQ acylase inhibition. purified PvdQ acylase, fluorescence plate reader. inhibition, % at 10 µM. 0.063% of 340,000 active. AID 488965; in the data active means inhibition above about 30%, passing the limit was not always enough; inconclusive means no clear call, values can overlap the other calls;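 further: 0% = vehicle neutral wells and 100% = reference inhibitor wells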
# Wnt act = activators of Wnt/beta-catenin signaling | Wnt/beta-catenin reporter cell assay, activator, plate reader | 1.2% of 300,000 active | activation, % at 9.35 µM; in the data active means activation above about 30%, passing the limit was not always enough; inconclusive means no clear call, values can overlap the other calls;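 further: 0% = neutral control wells and 100% = positive control wells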
# esBAF inh = blocks esBAF chromatin remodeling in mouse ES cells. reporter increase, % at 12.5 µM. 2% of 350,000 active. AID 602393. Bmi1-luciferase knock-in reporter, 24 h; 100% = twice the neutral-well signal; in the data active means activation above about 40%; inconclusive means no clear call, values can overlap the other calls;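 further: 0% = median of the plate's neutral control wells and 100% = double that signal; a rise in the Bmi1 reporter signal indicates esBAF inhibition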
# MITF TRPM1 HTS = increases MITF-driven TRPM1 promoter luciferase signal; SK-MEL-5 TRPM1-promoter luciferase, 24 h; % of positive control, neutral wells = 0; activation, % at 12.5 µM; 0.75% of 300,000 active; AID 588334;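 active means mean activation of at least 80% with every replicate also reaching 80%; inconclusive means mean reaches 80% but some replicate falls short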;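 further: 0% = neutral control wells and 100% = parthenolide positive control wells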
# * hit, by the source's call; ? = inconclusive; · = not tested or not shown. Most compounds without a hit are left out; they make up all but 2.9% or so of the library.
SMILES,N-glyco inh,Vif imaging,PvdQ acylase,Wnt act,esBAF inh,MITF TRPM1 HTS
Cc1ccc(-c2nn3c(C)nnc3c3ccccc23)cc1S(=O)(=O)NCCO,12,0,-20,4,·,7
Cc1noc(C)c1S(=O)(=O)Nc1ccc2c(c1)C(=O)N([C@@H](C)CO)C[C@@H](C)[C@@H](CN(C)Cc1ccncc1)OCCCC[C@H](C)O2,·,·,·,·,1,·
Cc1ccc(-c2csc(NC(=O)c3ccco3)n2)cc1C,1,-4,-12,41*,47*,·
CCCC(=O)Nc1ccc2c(c1)C(=O)N(C)C[C@H](OC)[C@H](C)CN(Cc1ccncc1)[C@H](C)CO2,·,·,·,·,3,·
Cc1ccc(C2=NN(C(=S)Nc3ccccc3)C(c3ccco3)C2)cc1 (stereo not given),-2,21,-8,·,80*,71
Cc1cc2nccc(-c3ccccn3)n2n1,4,-1,0,15,12,-7
O=C(C[C@@H]1CC[C@@H]2[C@H](COC[C@H](O)CN2Cc2ccc(F)cc2)O1)N1CCc2ccccc2C1,·,·,·,·,18,·
COCC(=O)Nc1ccc2c(c1)[C@@H]1C[C@@H](CC(=O)NCc3cc(F)ccc3F)O[C@@H](CO)[C@@H]1O2,·,·,·,·,-1,·
Cc1cccc(OCCn2c(=O)oc3ccc(C)cc32)c1,-2,0,19,10,22,69
COCCNC(=O)C(=O)Nc1ccc(Br)cc1,0,-2,-4,·,49*,27
CN(C)/C=C/C(=O)c1ccccc1,2,4,9,3,·,14
COCCCNC(=S)NNC(=O)c1csc(C)n1,1,11,-14,41*,-5,-12
CC(=O)Nc1ccc2nc(-c3cccs3)[nH]c2c1,3,-17,-25,11,26,25
C[C@H]1CCCCO[C@@H](CN(C)Cc2ccc3c(c2)OCO3)[C@@H](C)CN([C@@H](C)CO)C(=O)c2cc(NC(=O)CCC(F)(F)F)ccc2O1,·,·,·,·,-3,·
CCOC(=O)c1ccc(-c2ccc(CO)o2)cc1,-4,8,?,45*,38,·
Cc1ccc(SCC(=O)NC2CCS(=O)(=O)C2)cc1C (stereo not given),-2,-3,1,22,-4,5
C[C@@H]1CN([C@@H](C)CO)C(=O)c2cccc(NC(=O)c3nc4ccccc4s3)c2O[C@H]1CN(C)Cc1ccc(C(=O)Nc2ccccc2N)cc1,·,·,·,·,7,·
COCC#Cc1cnc2c(c1)C(=O)N([C@@H](C)CO)C[C@H](C)[C@H](CN(C)C(C)=O)O2,·,·,·,·,-2,·
CC1(C)Cc2c(sc3nc(-c4cc5ccccc5o4)n(N)c(=O)c23)CO1,-2,-5,-11,·,48*,129*
CCCn1c(SCC(=O)NC2CCCCC2)nnc1-c1ccncc1,0,-14,10,54*,-2,-11
N#CCC(CNc1ncc(C(F)(F)F)cc1Cl)OC(=O)c1cccc([N+](=O)[O-])c1 (stereo not given),29*,-5,-8,-5,-7,15
COCC#Cc1cnc2c(c1)C(=O)N([C@@H](C)CO)C[C@@H](C)[C@@H](CN(C)S(=O)(=O)c1cn(C)cn1)O2,·,·,·,·,-2,·
CC1(C)CC(C(=O)Nc2ccccc2)C(=O)O1 (stereo not given),-2,-1,11,0,-8,·
CCc1ccccc1Nc1nc(N)nc(COC(=O)c2cccn2C)n1,-9,-15,-14,-6,26,32
COc1ccc2cc(CCNC(=O)c3cccs3)c(=O)[nH]c2c1,-1,0,1,51*,72*,90*
SMILES,N-glyco inh,Vif imaging,PvdQ acylase,Wnt act,esBAF inh,MITF TRPM1 HTS
Cc1cccc(-c2cnn(-c3ccccc3)c2N)c1,1,0,-12,24,56*,?
CCCCCCCOC(=O)c1ccc(OC(=O)c2cccnc2)cc1,2,1,6,·,33,36
CC(=O)Nc1ccc2c(c1)C(=O)c1ccccc1C2=O,3,-15,3,·,27,·
CCCC#Cc1ccc2c(c1)O[C@H](CN(C)C(=O)CN(C)C)[C@@H](C)CN([C@@H](C)CO)S2(=O)=O,·,·,·,·,2,·
CCC(=O)c1ccc(OCc2ccc(C(=O)OC)cc2)cc1,-5,-11,-14,-3,60*,-4
C(=C\n1nnc2ccccc21)/c1ccccn1,-12,-8,-5,34*,-13,42
Cc1nn(-c2ccc(N3CCCCC3)nn2)c(C)c1CCC(=O)Nc1cc(F)ccc1F,-5,-9,10,18,63*,75
C[C@H](CO)N1C[C@H](C)[C@H](CN(C)C(=O)CN(C)C)Oc2cc(C#Cc3cccnc3)ccc2S1(=O)=O,·,·,·,·,-12,·
CCC(C)NC(=O)c1cc2cc3ccc(OC)cc3nc2o1 (stereo not given),2,0,-13,14,55*,89*
Cc1ccc(S(=O)(=O)CCC(=O)NCCc2ccc(Cl)cc2)cc1,0,-21,8,0,-14,-7
Cc1cc(NC(=O)CSc2nc3c(cc2C#N)CCCC3)no1,-10,·,-3,41*,·,66
Cc1noc(C)c1S(=O)(=O)N(C)C[C@H]1OCCCC[C@H](C)Oc2ccc(NS(=O)(=O)c3cccs3)cc2C(=O)N([C@@H](C)CO)C[C@@H]1C,·,·,·,·,4,·
CN(C[C@H]1[C@H](c2ccccc2)[C@@H](CO)N1CC1CC1)C(=O)c1ccc(F)cc1,·,·,·,·,1,·
O=C(CS(=O)(=O)c1ccccc1)Nc1nc2ccccc2s1,2,-2,-7,11,41*,4
CO[C@H]1CN(C)C(=O)c2cc(NS(=O)(=O)CC(F)(F)F)ccc2OC[C@H](C)N(CC2CCCCC2)C[C@@H]1C,·,·,·,·,6,·
O=C(CSc1nnc(-c2cccc(Br)c2)o1)N1CCNC1=O,4,5,-11,-1,62*,88*
COc1ccc(N=Nc2nc3ccc(Br)cc3n2C)cc1,3,3,-9,·,52*,69
CCCN(C)C[C@@H]1OCCCC[C@@H](C)Oc2ccc(NS(=O)(=O)c3c(C)noc3C)cc2C(=O)N([C@@H](C)CO)C[C@@H]1C,·,·,·,·,0,·
C[C@H](CO)N1C[C@H](C)[C@@H](CN(C)Cc2ccc(Cl)c(Cl)c2)Oc2ccc(N(C)C)cc2CC1=O,·,·,·,·,1,·
COC(=O)c1ccc(NC(=O)Nc2ccc(OC)cc2)cc1,2,-8,1,1,12,33
N#Cc1c(-c2ccccc2)cc(C2CC2)nc1SCC(=O)c1cccs1,1,86*,-17,·,-5,-12
COc1cc2c(cc1OC)C(=O)N1[C@H]3c4cc(C)ccc4OC[C@@H]3[C@H](c3ccccc3)[C@]1(C)C(=O)N2,52*,1,-9,-10,-6,-19
Cc1onc(C(=O)Nc2sc3c(c2C#N)CCCC3)c1[N+](=O)[O-],1,5,-15,35*,·,1
NCC[C@H]1CC[C@H](NS(=O)(=O)Cc2ccccc2)[C@@H](CO)O1,·,·,·,·,0,·
C/C=C/c1ccc([C@H]2[C@@H](CO)N(C(=O)NCCC)[C@H]2CNC(=O)C2CC2)cc1,·,·,·,·,-10,·
